Unmarked numbers belong to inactive results. Calls of active or inactive are those of the source.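 How the source made its calls: active means inhibition above about 23% in any of six single-dose repeats (limit read from the data); inactive means the rest.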
These molecules were tested against Intestinal-type alkaline phosphatase (Homo sapiens) (UniProt P09923) (assay: human IAP inhibitors, confirmation, biochemical, luminescence, single concentration, uHTS hits (AID 434927;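 further: plate controls were DMSO wells with enzyme for no effect and wells lacking enzyme for full effect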)). Conditions: purified human IAP, CDP-Star luminescence, 30 min; at 8.3 µM; hits give high values.
Intestinal-type alkaline phosphatase (Homo sapiens), sequence (P09923 whole entry, looked up): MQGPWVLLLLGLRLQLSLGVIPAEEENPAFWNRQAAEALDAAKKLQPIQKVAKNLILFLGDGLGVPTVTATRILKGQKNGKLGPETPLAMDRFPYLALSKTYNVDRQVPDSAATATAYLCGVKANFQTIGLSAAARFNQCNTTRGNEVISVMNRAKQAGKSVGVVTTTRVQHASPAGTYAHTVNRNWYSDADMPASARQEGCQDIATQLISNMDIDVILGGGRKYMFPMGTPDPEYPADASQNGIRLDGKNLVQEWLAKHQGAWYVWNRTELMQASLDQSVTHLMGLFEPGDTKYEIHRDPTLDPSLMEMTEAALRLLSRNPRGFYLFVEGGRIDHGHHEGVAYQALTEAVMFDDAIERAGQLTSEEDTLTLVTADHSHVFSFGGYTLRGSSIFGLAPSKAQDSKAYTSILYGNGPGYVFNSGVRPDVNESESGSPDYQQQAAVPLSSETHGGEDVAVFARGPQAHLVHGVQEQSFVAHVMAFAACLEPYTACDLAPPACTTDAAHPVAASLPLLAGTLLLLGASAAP

Compound	inhibition
Nc1ccc(-c2c3ccc(=O)cc-3oc3cc(O)ccc23)cc1C(=O)O	64.5% (active)
COc1ccc(C2=NN(C3=NN=C(N)Cc4ncnn43)C(O)(C(F)(F)F)C2)cc1 (stereo not drawn)	42% (active)
Cc1ccc(-n2ncc3c(NNC(=O)c4ccco4)ncnc32)cc1C	41.4% (active)
C=CCN1C(=O)C2(NNc3ccccc3O2)c2ccccc21 (stereo not drawn)	-92.8%
Cc1ccsc1C(=O)NNC(=S)NC1CCCCC1	49.4% (active)
COc1cccc(/C=N\NC(=O)C2=NNC(=O)C2C)c1O (stereo not drawn)	34.8% (active)
CCOc1cc(/C=N/NC(=O)C(=O)N/N=C/c2ccc(O)c(OCC)c2)ccc1O	-47.6%
CC(C)CC(=O)NC(=S)NNC(=O)c1ccc(NC(=O)C2CCCCC2)cc1	62.1% (active)
COc1cc(CN2CCC(n3nccc3NC(=O)CCCc3ccccc3)CC2)ccc1F	40.7% (active)
O=C(Cc1coc2ccc3ccccc3c12)NCc1ccccc1	59.4% (active)
COc1ccccc1CCNC(=O)C1CCN(c2nnc(C)c3c(C)n(-c4ccc(C)cc4)nc23)CC1	30.8% (active)
CC(C)Oc1ccc(CCC(=O)NNC(=S)NCc2ccccc2)cc1	46.5% (active)
Cc1cc(=O)[nH]c(-n2[nH]c3c(c2=O)CCCC3)n1	55.9% (active)
Cc1cc(NC(=O)c2ccc(N3C(=O)C4C5C=CC(C5)C4C3=O)cc2)no1 (stereo not drawn)	-161%
CC(C)(C)N/N=C/c1c(O)n(-c2ccc(Cl)cn2)c(=O)c2ccccc12	-93.3%
Cc1ccc(S(=O)(=O)NCCC(=O)NNC(=O)COc2ccc(Br)cc2)cc1C	41% (active)
O=C(COc1ccc2ccccc2c1Br)N1CCCCC1	-50.2%

Compound	inhibition
N#C/C(=C\c1ccc(O)c(O)c1)C(=O)c1ccc(O)c(O)c1	74.3% (active)
CC(=O)Nc1cccc(C(=O)NNC(=O)c2n[nH]c(=O)c3ccccc23)c1	-125%
Cc1cccc(SCc2noc(C(=O)NCC3CCCO3)c2C(=O)O)c1 (stereo not drawn)	-213%
CC(/C=N/NC(=O)CCn1nnc2ccccc21)=C\c1ccccc1	-88.8%
CC1=NN(Cc2ccccc2)C(=O)/C1=C\c1ccc(N(C)C)cc1	65.6% (active)
Cc1cccc(NS(=O)(=O)c2cccc(C(=O)NNC(=O)c3ccccc3O)c2)c1	29.2% (active)
CCOc1cccc(OCCOCCOc2ccccc2C(C)=O)c1	-219%
O=C(COc1ccccc1Cl)N1CCN(c2ccc([N+](=O)[O-])c(N3CCCCC3)c2)CC1	-60.9%
CCn1c(C)nc2cc(C(=O)N/N=C/c3cccc(O)c3O)ccc21	-42.9%
N#Cc1cc(Oc2ccccc2)c(-n2nnc3ccccc32)cc1C#N	40.7% (active)
CC(C)n1cc(CN2CCC(C(=O)Nc3cccc(-c4cccc(Cl)c4)c3)CC2)cn1	-96.7%
COc1ccccc1CN1CCC(n2nccc2NC(=O)CCCc2ccccc2)CC1	-112%
O=C(NN1C(=O)CSC1=S)C(=O)NN1C(=O)CSC1=S	73.8% (active)
O=C(CCN1C(=O)/C(=C/c2ccccc2Cl)SC1=S)NNC(=O)c1ccccc1O	62.3% (active)
CCN(CC)c1ccc(/C=N/NC(=O)c2nnn(-c3nonc3N)c2C(C)C)c(O)c1	32.4% (active)
CC(NC(=S)NC1CCC(C(C)(C)C)CC1)c1ccccc1 (stereo not drawn)	-111%

— PubChem BioAssay AID434927 (Sanford-Burnham Center for Chemical Genomics, 2010)
